Test results reported in PubChem BioAssay AID720504 (National Center for Advancing Translational Sciences (NCATS), 2013).
Screen size: about 360,000 compounds; about 10,000 (2.8%) were called active. Inconclusive results (about 4%) are left out. Many of the other results were omitted from the sample, so actives are more common in it than they were. A number with no mark means an inactive call. Calls come from the whole dose curve; as a rule, active = well fitted inhibition curve with a large enough effect; inconclusive = small, poorly fitted or top-dose-only effect; inactive = flat fitted curve, though single readings scatter.

molecular target: Serine/threonine-protein kinase PLK1 (Homo sapiens) (UniProt P53350); assay: qHTS for Inhibitors of PLK1-PDB (polo-like kinase 1 - polo-box domain): Primary Screen; settings: Plk1 PBD binding of FITC phosphopeptide, fluorescence polarization; note: nearly all actives have a fitted effect of over 65% in size; for max response, negative = inhibition: series mostly up to about 57 µM
% is set by controls: 0 for no effect and ±100 for the full control effect; potency is the fitted concentration of half-maximal effect.

Chain of Serine/threonine-protein kinase PLK1 (Homo sapiens) (P53350 whole entry, looked up, the tested form may be a part): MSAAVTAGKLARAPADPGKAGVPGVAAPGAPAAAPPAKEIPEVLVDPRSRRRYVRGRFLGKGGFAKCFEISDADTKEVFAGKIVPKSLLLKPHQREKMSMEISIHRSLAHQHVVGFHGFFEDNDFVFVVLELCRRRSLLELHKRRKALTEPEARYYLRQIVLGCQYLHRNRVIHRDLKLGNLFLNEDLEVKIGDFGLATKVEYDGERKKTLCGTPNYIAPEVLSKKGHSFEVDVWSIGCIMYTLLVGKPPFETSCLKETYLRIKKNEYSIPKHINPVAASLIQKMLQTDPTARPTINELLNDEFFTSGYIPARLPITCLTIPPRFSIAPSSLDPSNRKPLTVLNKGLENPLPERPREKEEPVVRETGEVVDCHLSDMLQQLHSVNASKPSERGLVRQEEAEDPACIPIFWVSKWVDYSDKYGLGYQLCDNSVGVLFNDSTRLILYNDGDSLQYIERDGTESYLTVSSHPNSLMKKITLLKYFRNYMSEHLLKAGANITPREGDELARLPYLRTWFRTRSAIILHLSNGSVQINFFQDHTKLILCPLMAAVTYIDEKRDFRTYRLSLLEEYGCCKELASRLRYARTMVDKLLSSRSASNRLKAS

Compound	max response, negative = inhibition [%]	Potency
CCCCCCNC(=O)O[C@H]1CN(C(=O)OC(C)C)N(C(=O)OC(C)C)[C@@H]2CN(S(=O)(=O)c3ccc(C)cc3)C[C@]12O	-12.5	
NC(=O)C1(N2CCCC2)CCN(Cc2ccccc2)CC1	-7.37	
Cc1cccc(-c2cnc(C(O)c3ccc4ccccc4c3)[nH]2)c1 (configuration not stated)	-0.198	
COc1cccc(NC(=O)Cn2cnc3sc(C)c(S(=O)(=O)N4CCN(C)CC4)c3c2=O)c1		8.44 µM (active)
COc1ccccc1N1CCN(c2ncnc3sc(C)c(-c4ccccc4)c23)CC1	8.83	
Cc1ccc(Cl)c(OCC(=O)N2CCc3ccccc3C2)c1	-3.49	
Cc1ccc(-c2ccc(CN3C(C(C)C)C(=O)N(Cc4cn(CCC5OCCCO5)nn4)CCS3(=O)=O)cc2)cc1 (configuration not stated)	-2.35	
CCCC(NS(=O)(=O)c1ccc(OC)cc1)C(=O)O (configuration not stated)	-2.19	
O=C(C[n+]1ccccc1)N/N=C/c1ccc(O)cc1		26.7 µM (active)
CCOc1ccc(NS(=O)(=O)c2ccc(C(=O)NCC3CCCO3)cc2)cc1 (configuration not stated)	1.53	
CCOC(=O)N1CCN(C(=O)C2CC(c3ccc(F)cc3)=NO2)CC1 (configuration not stated)	-12.9	
Cc1ccc(SCc2cc(=O)[nH]c(N3CCCCC3)n2)cc1	-8.91	
CCCCn1c(SCC(=O)N2CCOCC2)nc2c1c(=O)n(C)c(=O)n2C	-13.8	
O=C1NC[C@H](CCCCN2C[C@H](Cc3ccccc3)N(Cc3ccccc3)C(=O)C2=O)N(CCc2ccc(O)cc2)C1=O	3.35	
O=C(CCN1CCCCC1)Nc1ccc(F)c(F)c1	-0.714	
CC1(C(=O)NS(=O)(=O)c2cccc(F)c2)CCN1C(=O)Cc1cc(F)ccc1F (configuration not stated)	1.7	
OC[C@@H]1CN(Cc2cccs2)C[C@H](n2cnc3c(NC4CCCC4)ncnc32)O1	-8.04	
C[C@@H]1CCCCO[C@H](CN(C)Cc2ccccc2)[C@@H](C)CN([C@H](C)CO)C(=O)c2cc(NS(=O)(=O)c3ccc(Cl)cc3)ccc2O1	-7.57	
O=C1CCNCCN1[C@H](CO)Cc1ccccc1	-3.76	
O=C(NCCC1=CCCCC1)c1ccc(-n2cncn2)cc1	7.38	
O=C(CNC(=O)c1ccccc1)Oc1ccc([N+](=O)[O-])cc1		5.32 µM (active)
O=c1cc(-c2ccccc2)nc(N2CCCCC2)[nH]1		23.8 µM (active)

Compound	max response, negative = inhibition [%]	Potency
Cc1nn(Cc2ccccc2)c(Cl)c1C(=O)OC1CCOC1=O (configuration not stated)		21.2 µM (active)
Cc1ccc(Cn2c(C)c(C(=O)NCc3ccccc3C(F)(F)F)sc2=O)cc1	-12.2	
CCc1c(-c2ccc(F)cc2)ncn1Cc1cccc(-c2ccccc2)c1	-16	
CC1CCCCC1NC(=O)COc1ccc(C#N)cc1 (configuration not stated)	-1.85	
COc1ccc(C(=O)NCc2nnc(SCC(=O)NC3=NCCS3)n2C)cc1	-0.0324	
CCc1oc(-c2ccc(OC)cc2)c(C(=O)OCCCCCO)c1C(C)OCCO (configuration not stated)	-3.22	
C=CCn1cnc2scc(-c3ccccc3)c2c1=O	-4	
Cc1sc2ncn(CC(=O)NCCN(C)C)c(=O)c2c1S(=O)(=O)N1CCC(C)CC1	-12.5	
CS(=O)(=O)c1ccc(Cl)c(NC(=O)COC(=O)c2ncc(Cl)c(Cl)c2Cl)c1	-10.8	
Cc1nc2ccc(NC(=S)N3CCC(C)CC3)cc2nc1C	0.665	
O=C(NCc1ccccc1)C1c2ccccc2OCC(=O)N1C1CC1 (configuration not stated)	2.78	
Cc1ccoc1C(=O)Nc1cccc(Oc2ccccc2)c1		29.9 µM (active)
C[C@H]1CN(c2ccc(Br)cc2)C(=O)[C@@H]1CC(=O)Nc1ccc(Br)cc1	1	
CCCS(=O)(=O)C(=C1Nc2ccccc2N1)S(=O)(=O)CCC	-1.93	
CCc1nc2ccc(C(=O)NC3CCN(Cc4ccccc4)CC3)cn2c1N(CC)CCOC	-18.3	
Nc1nc2c(Br)ccc(Br)c2cc1C(=O)NCCc1ccccc1	-9.21	
COc1ccccc1C(=O)NC(=S)Nc1ccc(N2CCOCC2)cc1		26.7 µM (active)
CCOc1ccc2nc(NCCNC(=O)C(C)(C)C)c(C)cc2c1		26.7 µM (active)
O=[N+]([O-])c1ccc(CN2CC(N3CCC(c4ccccc4)CC3)CS2(=O)=O)cc1 (configuration not stated)	-13.3	
COc1cc(C=C(OC(C)=O)c2ccc3c(c2)OCO3)cc(OC)c1OC	-7.84	
COC(=O)c1cn(C(=O)c2ccc(Cl)cc2)c2ccccc12	-5.55	
Cc1nnc(SCC(=O)N2CCOCC2)[nH]c1=O	-7.51	

Compound	max response, negative = inhibition [%]	Potency
CC[C@@H](C)[C@H](NC(=O)CCc1c(C)c2cc3c4c(oc3c(C)c2oc1=O)CCCC4)C(=O)O	-24	
CCc1nnc(NC(=O)c2ccco2)s1	-6.68	
CCc1cc(C(=O)N(CC)CC(=O)Nc2c(F)cccc2F)sc1C	-2.84	
CC1=C(C(=O)N2CCOCC2)CC(CC(=O)NCc2cccs2)C(=O)N1CCCN1CCCC1=O (configuration not stated)	-11.8	
COc1cccc(CNc2nc(NCc3ccccc3OC)nc3ccsc23)c1	5.58	
CCOC(=O)Cc1csc(NC(=O)CSc2nc(C)cc(=O)[nH]2)n1		11.9 µM (active)
CCOC(=O)N1CCN(C(c2ccnc3ccccc23)c2nnnn2-c2c(C)cccc2C)CC1 (configuration not stated)	6.16	
CC1(C(=O)O)CCCN(C(=O)/C=C/c2ccccc2)C1 (configuration not stated)	-5.95	
COc1ccc(NC(=O)C2C3C=CC(C3)C2C(=O)NCc2ccccn2)c(OC)c1 (configuration not stated)		26.7 µM (active)
Cc1ccc(Sc2ccc(NC(=O)c3ccc(F)cc3)cc2C#N)cc1	-2.21	
CC1(C(=O)NS(=O)(=O)c2ccccc2)CCN1C(=O)Cc1ccc(-c2ccccc2)cc1 (configuration not stated)	-4.54	
CN(C)CCNC(=O)c1ccc(-c2cn3c(-c4ccc(Oc5ccccc5)cc4)cnc3cn2)cc1	-16.6	
COc1ccc(NC(=O)C2(C)Cc3c(-c4ccc(C(N)=O)cc4)ccnc3O2)cc1 (configuration not stated)	-13.3	
N#Cc1cccc(CN2CCC(=O)N(CCO)CC2)c1	-6.69	
CCCn1cc(S(=O)(=O)c2ccc(C)cc2)c(=O)c2cc(OCC)ccc21	-12.4	
O=C(CCCN1C(=O)C(c2ccccc2)Oc2cccnc21)Nc1ccccc1Br (configuration not stated)	3.26	
C=CCOc1ccc(/C=C2/C(=O)ON=C2C)cc1OCC		1.89 µM (active)
CCC(C)CN1C(=O)CN(S(C)(=O)=O)CC1(C)C(=O)Nc1ccc2c(c1)OCCO2 (configuration not stated)	-14.3	
CCc1nc2c(OCCOc3ccccc3)cccn2c1N(C)C(=O)c1cccs1	-1.33	
COc1cc(NC(=O)CSC(=S)N2CCCC2)c(OC)cc1Cl	-15.5	
CC1CCN(C(=O)c2ccc3c(c2)NC(=O)CN3)CC1	62.7	
COC(=O)c1nc(NC(=O)c2ccc(Cl)cc2)n[nH]1		26.7 µM (active)

Compound	max response, negative = inhibition [%]	Potency
CCCC1(C(=O)OCC)NC(c2ccc(N(C)C)cc2)C2C(=O)N(c3ccc4c(c3)OCCO4)C(=O)C21 (configuration not stated)	0.149	
O=C(OCc1ccc([N+](=O)[O-])cc1)C1CC(=O)N(Cc2ccccc2Cl)C1 (configuration not stated)		29.9 µM (active)
COc1ccc(OCc2n[nH]c(=S)n2N)cc1		3.77 µM (active)
COc1cc(/C=C(\C#N)C(=O)Nc2ccc3ccccc3c2)c([N+](=O)[O-])cc1OC	-1.73	
CC(=O)Nc1cncc(-c2ccccc2CO)n1	3.65	
O=C(CSCc1ccc([N+](=O)[O-])cc1)NCCSCc1ccccc1	-1.81	
CCN1CCN(CCNC(=O)c2ccc3c(c2)NC(=O)/C(=C\c2cccc(Cl)c2)S3)CC1	-9.11	
CC(=O)OCC(C)n1c(=O)c2ccccc2n1C(C)=O (configuration not stated)	1.28	
CCc1nc2ccc(C(=O)Nc3ccc(OC)c(OC)c3)cn2c1N(C)C(=O)c1cccc(OC)c1	-6.83	
C[C@@H](NC(=O)OC(C)(C)C)c1nnc(S(=O)(=O)Cc2ccccc2)o1		13.4 µM (active)
O=C(O)C1CCCN1c1nc(Cl)ccc1[N+](=O)[O-] (configuration not stated)	-5.29	
CCCc1nc2sc3c(c2c(=O)n1NC(=O)CCCl)CCCC3	-16.7	
CCN(CC)C(=O)c1sc2nc(-c3ccccc3)ccc2c1N	-8.25	
Cc1ccccc1S(=O)(=O)NC(=O)C1(C)CCN1C(=O)C1(c2ccccc2)CCCC1 (configuration not stated)	2.57	
Cc1ccc(CNC(=O)Cc2cn(C)c3ccccc23)cc1	-3.92	
CN1OC[C@@H]2CN(C(=O)c3cccc4ccccc34)[C@H](c3ccc(N4CCCCC4)cc3)C[C@@H]21	-3.91	
CC(=O)N1Cc2cc(C(=O)NCc3cccc(F)c3)nc(-c3cccc(C4=CCCCC4)c3)c2[C@H]1CCO	-9.42	
CCc1nc2ccc(C(=O)NCCNC(C)=O)cn2c1N(CC)Cc1cccc(Br)c1	-0.869	
COc1ccc(S(=O)(=O)NC(=O)C2(C)CCN2C(=O)COc2ccc(Cl)cc2)cc1 (configuration not stated)	-3.35	
CCOC(=O)N1CCN(CC(=O)c2c(C)[nH]c3ccccc23)CC1		3.77 µM (active)
Cc1sc2ncn(CC(=O)NCCCC(=O)NCc3ccc(F)cc3)c(=O)c2c1C	-9.91	
